Source: PubChem BioAssay (NCATS)
Results filed as inconclusive are left out. Active and inactive are the calls of the source. Calls follow the shape of the dose curve; as a rule, active = well fitted inhibition curve with a large enough effect; inconclusive = small, poorly fitted or top-dose-only effect; inactive = flat fitted curve, though single readings scatter.

Tests used:
Test in all cases: qHTS profiling for inhibitors of Plasmodium falciparum proliferation (AID 504749); also: nearly all actives have a fitted effect of over 60% in size
Conditions in all cases: P. falciparum in erythrocytes, SYBR Green DNA, 72 h; series mostly up to 28.7 µM
[1] = system: DFO2036
In short: (§1)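 Quantitative HTS: compounds pinned into medium, infected erythrocytes added (0.3% parasitemia, 2.5% hematocrit), 72 h culture at 37 C under 5% CO2. Saponin/Triton lysis with SYBR Green I, overnight RT, then fluorescence read.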

[2] = system: DIV17
In short: as §1

[3] = system: DIV30
In short: as §1

[4] = system: Dd2
In short: as §1

[5] = system: ECU
In short: as §1

[6] = system: FAB9
In short: as §1

[7] = system: GB4
In short: as §1

[8] = system: HB3
In short: as §1

[9] = system: ICS
In short: as §1

[10] = system: JCK
In short: as §1

[11] = system: N140
In short: as §1

[12] = system: P93_24
In short: as §1

[13] = system: P94_40
In short: as §1

[14] = system: PAD
In short: as §1

[15] = system: PC15
In short: as §1

[16] = system: PC26
In short: as §1

[17] = system: PC49
In short: as §1

[18] = system: SC27B
In short: as §1

[19] = system: CP335
In short: as §1

[20] = system: DIV14
In short: as §1

Measured: Potency
Potency is read from the fitted curve at half-maximal effect.

O=C(O)c1ccccn1
not listed: [19] | [20]
inactive: all other assays above

OCCN1CCN(CCCN2c3ccccc3Sc3ccc(Cl)cc32)CC1
active: [19] 2.56 µM | [20] 5.73 µM | [2] 5.1 µM | [4] 3.55 µM | [5] 3.16 µM | [7] 4.55 µM | [9] 3.98 µM | [11] 3.55 µM | [12] 2.24 µM | [15] 3.16 µM
inactive: [3]

NCCNCCNCCN
not listed: [13] | [19]
inactive: all other assays above

Cc1c(O)cccc1C(=O)N[C@@H](CSc1ccccc1)[C@H](O)CN1C[C@H]2CCCC[C@H]2C[C@H]1C(=O)NC(C)(C)C
inactive: [6]
active: [20] 16.9 µM | [3] 15.1 µM | [4] 11.2 µM | [5] 11.2 µM | [8] 10 µM | [9] 4.47 µM | [11] 7.94 µM | [12] 8.91 µM | [13] 10 µM | [14] 10 µM | [18] 7.94 µM

Cc1cc2c(cc1S(N)(=O)=O)S(=O)(=O)CCC2
not listed: [19]
inactive: all other assays above

NC1CCN(c2cccc(Cl)n2)CC1
active: [7] 7.57 µM
not listed: [2] | [4] | [12] | [13] | [20]
inactive: all other assays above

NCC(=O)CCC(=O)O
not listed: [19]
inactive: all other assays above

CSc1ccc2c(c1)C(N1CCN(C)CC1)Cc1ccccc1S2 (configuration not stated)
inactive: [6] | [8] | [10] | [15] | [17]
active: [20] 10.7 µM | [2] 15.1 µM | [7] 13.5 µM | [9] 8.91 µM | [12] 11.2 µM

COc1ccc2[nH]c(S(=O)Cc3ncc(C)c(OC)c3C)nc2n1 (configuration not stated)
active: [20] 3.38 µM | [2] 4.78 µM | [4] 12.6 µM | [5] 6.31 µM | [9] 7.94 µM | [11] 6.31 µM | [12] 7.94 µM | [13] 8.91 µM | [14] 4.47 µM | [17] 7.94 µM | [18] 8.91 µM

CC(C(O)c1ccc(O)cc1)N1CCC(Cc2ccccc2)CC1 (configuration not stated)
active: [19] 10.7 µM | [20] 13.5 µM | [2] 15.1 µM | [4] 8.91 µM | [7] 7.57 µM | [12] 11.2 µM
inactive: [6] | [17]

CNCCCC1c2ccccc2C=Cc2ccccc21
active: [2] 2.56 µM
inactive: [1] | [5] | [6] | [8] | [10] | [11] | [14] | [17] | [18]

Nc1ccc(S(=O)(=O)Nc2ccc(Cl)nn2)cc1
active: [10] 0.891 µM
inactive: [20] | [2] | [3] | [7] | [9] | [16]

CC(C)(C)C(=O)C(Oc1ccc(Cl)cc1)n1ccnc1 (configuration not stated)
active: [1] 12.6 µM | [20] 13.5 µM | [2] 13.5 µM | [3] 12 µM | [4] 11.2 µM | [5] 10 µM | [7] 13.5 µM | [9] 12.6 µM | [11] 8.91 µM | [12] 5.01 µM | [13] 7.94 µM | [14] 8.91 µM | [16] 16.9 µM
inactive: [6] | [10]

OCc1cc(C(O)CNCCCCCCOCCCCc2ccccc2)ccc1O (configuration not stated)
active: [7] 9.53 µM
not listed: [2] | [3] | [9] | [12] | [15] | [16] | [19] | [20]
inactive: all other assays above

C[C@]12C[C@H](O)[C@H]3[C@@H](CCC4=CC(=O)CC[C@@]43C)[C@@H]1CC[C@@H]2C(=O)CO
inactive: [19] | [20] | [2] | [3] | [7] | [9] | [15] | [16]

c1ccc(CN(CC2=NCCN2)c2ccccc2)cc1
active: [20] 6.75 µM | [2] 7.57 µM | [4] 12.6 µM | [17] 3.16 µM
inactive: [6] | [8]

CN1CCCCC1CCN1c2ccccc2Sc2ccc(S(C)=O)cc21 (configuration not stated)
active: [20] 7.57 µM | [2] 12 µM | [9] 5.01 µM
inactive: [1] | [5] | [6] | [8] | [10] | [14] | [17]

Cc1ccc2nc(N)[nH]c(=O)c2c1Sc1ccncc1
active: [1] 10 µM | [4] 11.2 µM | [7] 10.7 µM | [10] 12.6 µM | [11] 3.98 µM | [12] 14.1 µM | [13] 12.6 µM
inactive: [3] | [16]

CCN(CC)CCNC(C(=O)OCCC(C)C)c1ccccc1 (configuration not stated)
inactive: [6] | [8] | [10] | [14] | [18]
active: [20] 4.26 µM | [2] 7.57 µM | [4] 7.08 µM | [7] 7.57 µM | [9] 5.62 µM | [12] 8.91 µM

[Cl][In]([Cl])[Cl]
active: [3] 15.1 µM | [4] 11.2 µM | [9] 2.51 µM | [12] 10 µM

Cc1cc(N)c2ccccc2[n+]1CCCCCCCCCC[n+]1c(C)cc(N)c2ccccc21
active: [1] 0.0794 µM | [20] 0.161 µM | [2] 0.287 µM | [3] 0.256 µM | [4] 0.0631 µM | [5] 2.51 µM | [6] 0.199 µM | [7] 0.144 µM | [8] 0.794 µM | [9] 0.1 µM | [10] 1.12 µM | [11] 0.251 µM | [12] 0.0708 µM | [13] 7.08 µM | [14] 2.24 µM | [15] 0.282 µM | [16] 0.51 µM | [17] 0.126 µM | [18] 3.16e-05 µM
